The sample as a whole holds a higher share of hits than the screen did.
EphB4 ephrin blk: EphB4-ephrin-B2 interaction antagonism; P54760; EphB4 LBD / TNYL-RAW-Alexa532 peptide, fluorescence polarization; inhibition, % at 7 µM; 97,000 compounds, 0.15% hits; AID 720;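 active = inhibition above the screen-wide mean inhibition plus 3 SD, cut at about 15% in these data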;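 note: 0% = DMSO wells and 100% = excess unlabeled TNYL-RAW peptide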
Target sequence (P54760 whole entry, looked up, the tested form may be a part): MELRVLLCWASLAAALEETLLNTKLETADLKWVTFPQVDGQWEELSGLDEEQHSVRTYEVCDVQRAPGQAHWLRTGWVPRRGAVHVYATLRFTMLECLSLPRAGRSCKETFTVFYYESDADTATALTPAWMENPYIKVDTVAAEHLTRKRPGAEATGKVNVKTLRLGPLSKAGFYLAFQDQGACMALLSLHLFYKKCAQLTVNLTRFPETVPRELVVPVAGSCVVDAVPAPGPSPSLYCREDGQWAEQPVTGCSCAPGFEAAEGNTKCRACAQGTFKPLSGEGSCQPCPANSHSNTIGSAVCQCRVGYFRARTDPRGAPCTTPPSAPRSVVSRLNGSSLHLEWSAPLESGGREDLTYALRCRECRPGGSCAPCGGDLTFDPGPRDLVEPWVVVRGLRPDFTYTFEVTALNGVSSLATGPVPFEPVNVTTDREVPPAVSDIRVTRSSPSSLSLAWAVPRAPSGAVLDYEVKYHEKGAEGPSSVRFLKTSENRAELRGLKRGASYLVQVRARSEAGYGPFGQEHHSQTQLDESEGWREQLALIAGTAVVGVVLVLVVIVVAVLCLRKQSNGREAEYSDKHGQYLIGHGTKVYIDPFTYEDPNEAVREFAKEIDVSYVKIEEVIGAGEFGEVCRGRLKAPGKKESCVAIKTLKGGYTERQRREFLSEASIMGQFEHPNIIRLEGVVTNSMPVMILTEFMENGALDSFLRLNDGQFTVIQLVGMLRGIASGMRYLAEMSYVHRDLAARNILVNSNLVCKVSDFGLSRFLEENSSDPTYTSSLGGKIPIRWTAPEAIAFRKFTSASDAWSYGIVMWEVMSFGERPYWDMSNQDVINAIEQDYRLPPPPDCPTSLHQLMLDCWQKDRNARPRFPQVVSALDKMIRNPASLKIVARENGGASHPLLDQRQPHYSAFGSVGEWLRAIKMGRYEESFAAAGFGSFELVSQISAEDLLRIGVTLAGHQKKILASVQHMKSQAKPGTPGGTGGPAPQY
DAT uptake mod: modulates human dopamine transporter uptake under cocaine | Q01959 | LLC-PK1 hDAT cells, [14C]-dopamine uptake with cocaine IC80; actives deviate in either direction | B-score at 10 µM | 110,000 compounds, 1.3% hits | AID 449768;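 active = Z score or B-score, a plate-position-corrected score, falls beyond the plate's 99.7% confidence bounds, in either direction; inactive = both scores lie inside the 99.7% bounds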;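 note: scored against the spread of the other compound wells on the same plate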
D1 allo mod: allosterically modulates the human D1 dopamine receptor; HEK293 D1, CRE-luciferase, dopamine EC30 potentiation; actives deviate in either direction; B-score at 10 µM; 58,000 compounds, 5.9% hits; AID 641;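 active = luminescence count or its row- and column-corrected plate score outside the 99.7% band of the plate's sample wells, on either side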
D1 PAM confirm: confirmation of human D1 dopamine receptor allosteric modulators; shares compounds with D1 allo mod; HEK293 D1 CRE-luciferase, dopamine EC30 potentiation; stronger effect = higher value; luminescence at 10 µM; 2,200 compounds, 88% hits;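 active = luminescence in either of two replicates above the same-plate mean plus 3 SD of the low-dose dopamine control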
D1 no dopamine: activates D1 CRE-luciferase signal without dopamine present. HEK293 D1 CRE-luciferase, luminescence, no dopamine; stronger effect = higher value. 1,900 compounds, 0.8% hits. AID 646. luminescence at 10 µM. shares compounds with D1 allo mod; in the data active = luminescence above about 3900
Isoprot counter: counter-screen for D1 modulators: isoproterenol response in HEK293 cells; shares compounds with D1 allo mod; HEK293 D1 CRE-luciferase, isoproterenol EC30 counter-screen; calls only at 10 µM; 2,200 compounds, 63% hits;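 active = luminescence in either replicate above plate mean of wells with a partly effective reference agonist dose plus 3 SD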;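 note: isoproterenol raises cAMP through native beta-adrenoceptor Gs so signal bypasses D1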
Starred values were filed as active, the others as inactive; i = inactive; x = not tested or not shown; + = active, no number.

SMILES | EphB4 ephrin blk | DAT uptake mod | D1 allo mod | D1 PAM confirm | D1 no dopamine | Isoprot counter
OC(COc1ccc2ccccc2c1Cl)CN1CCOCC1 (stereo unspecified) | 2 | 0.024 | -0.23 | x | x | x
c1ccc(-n2c(SCC3CCCCO3)nnc2-c2cnccn2)cc1 (stereo unspecified) | -3 | -0.4 | 1.7 | x | x | x
O=C(CSCc1ccc(Cl)cc1)Nc1ccccc1C(=O)N1CCOCC1 | 5 | -1.1 | x | x | x | x
CC1SC(=NC(=O)C(C)N2C(=O)c3ccccc3C2=O)NC1=O (stereo unspecified) | -5 | -1.8 | x | x | x | x
CCC(c1nnnn1CCOC)N(Cc1ccc(C)cc1)Cc1cc2cc(OC)ccc2[nH]c1=O (stereo unspecified) | 5 | -0.66 | 5.8* | 14016* | 1612 | +
Cc1ccc(Oc2ccccc2)c(NC=O)c1 | 3 | -0.053 | 4.9* | 12104* | 1524 | i
c1ccc(-c2nn3c(-c4ccccc4)nnc3s2)cc1 | x | -0.015 | 6.3* | 14100* | 1944 | i
c1ccc(Cn2c(-c3cccs3)nc3nc4ccccc4nc32)cc1 | -6 | -1 | 3.4 | x | x | x
COc1ccc(C(NC(=O)c2ccc(-c3ccccc3)cc2)c2ccccc2)cc1 (stereo unspecified) | 1 | x | x | x | x | x
CCC(C)[C@H](N)c1cn([C@@H](Cc2ccc(O)cc2)C(=O)N2CCNCC2)nn1 (stereo partly specified) | x | 0.074 | x | x | x | x
Cc1ccc(OCc2nnc(SCC(=O)Nc3sc(C)c(C)c3C#N)n2C)cc1 | x | -2.1 | 2.1 | x | x | x
COc1ccc(/C=N/n2cnnc2SCCO)cc1OC | -2 | -1.1 | 2.6* | 14424* | 1384 | +
COc1ccc(Nc2oc(-c3cccs3)nc2C#N)cc1 | -3 | -0.15 | 8.1* | 16196* | 1612 | +
CCOC(=O)N1CCN(c2ncnc3c2cnn3-c2ccc(OC)cc2)CC1 | 3 | x | x | x | x | x
O=S(c1ccc2ccccc2c1)c1cnns1 (stereo unspecified) | 6 | -0.41 | x | x | x | x
COc1ccc(-c2nnc3sc(C(C)N4C(=O)c5ccccc5C4=O)nn23)cc1 (stereo unspecified) | -5 | 1.4 | 9.3* | 10292* | 1588 | +
COc1cccc(-n2c(SCC(=O)Nc3cc(C)on3)nc3c([nH]c4ccccc43)c2=O)c1 | -2 | 1.9 | 5.7* | 10104* | 1812 | +
C=CCNc1nc(-c2ccccc2)nc(-n2ccnc2)n1 | 1 | -0.4 | 8.7* | 22092* | 1636 | +
C=CCSc1nc2sc(-c3ccccc3)cc2c(=O)n1N | -3 | -0.35 | x | x | x | x
O=C(Nc1ccc(F)cc1)NC1(C(=O)NCc2ccco2)CCCCC1 | 6 | 0.1 | 0.033 | x | x | x
Cn1cccc1C1NC(=O)c2c(sc3c2CCC(C(C)(C)C)C3)N1 (stereo unspecified) | -10 | -0.08 | 3* | 7568* | 1776 | i
O=C1NC[C@H](c2ccccc2)N(CCc2cccc(F)c2)C1=O | x | 0.094 | x | x | x | x
Cc1ccsc1C(=O)N1CC(=O)Nc2ccccc21 | -7 | 0.13 | -0.15 | x | x | x
Cc1ccccc1C(=O)Nc1cccc(NC(=O)c2ccc(-c3ccc(Br)cc3)o2)c1 | 0 | x | x | x | x | x
CCOc1nc(C)ccc1-c1noc(-c2ccncc2)n1 | -1 | 2 | 18* | 11268* | 1692 | +
SMILES | EphB4 ephrin blk | DAT uptake mod | D1 allo mod | D1 PAM confirm | D1 no dopamine | Isoprot counter
N#Cc1cc2c(nc1SCc1cccnc1)CCCCC2 | 1 | 0.74 | 10* | 23880* | 1748 | +
CCNc1sc(C(=O)c2cccs2)c(N)c1-c1nc2ccccc2s1 | 8 | 1.1 | -0.003 | x | x | x
COC(=O)c1cn(-c2ccccc2)nc1C(=O)OC | x | 1.3 | 18* | 20700* | 1688 | +
O=c1cc(-c2ccccc2)c2ccccc2[nH]1 | 6 | -1 | 10* | 12072* | 1476 | +
Cc1cc(N)n2ncc(-c3cccc(Br)c3)c2n1 | 3 | 1.2 | 6.4* | 10808* | 1672 | +
CCC(=O)Nc1cc(-c2nn(C)c(=O)c3ccccc23)ccc1OC | 1 | 0.3 | 3.3 | x | x | x
N#Cc1c2n(c3c(=O)[nH]cnc13)CCCC2 | 0 | 0.67 | 0.32 | x | x | x
COCCn1c(=O)c2c3c(sc2n(CC(N)=O)c1=O)CCCC3 | -2 | x | 0.3 | x | x | x
O=C(Cc1ccccc1)NCC1CCCO1 (stereo unspecified) | -3 | -0.0019 | x | x | x | x
CCCCC(O)(CCN1CCOCC1)c1ccc(Cl)cc1 (stereo unspecified) | 3 | -1.8 | x | x | x | x
O=C(OCc1nnc(-c2ccccc2)o1)c1ccco1 | 9 | 0.0028 | -0.097 | x | x | x
Cc1ccc(C2C(C(=O)c3cc4ccccc4o3)=C(O)C(=O)N2CCCN(C)C)cc1 (stereo unspecified) | x | x | 0.24 | x | x | x
N/C(=N/O)c1nc(N2CCCC2)nc(N(c2ccccc2)c2ccccc2)n1 | -3 | -2.3 | 7.2* | 13376* | 1828 | +
CCOC(=O)CSc1nc2ccccc2c(=O)n1Cc1ccco1 | x | -0.14 | x | x | x | x
Cc1ccc(C2C(C#N)=C(N)Oc3nc(-c4ccccc4)[nH]c32)o1 (stereo unspecified) | 3 | 0.056 | x | x | x | x
CN(c1ccccc1C(=O)NCc1ccco1)S(C)(=O)=O | 1 | -0.32 | -0.012 | x | x | x
CCn1c(=O)cc(C(=O)OC)sc1=Nc1ccc(F)c(F)c1 | 2 | 0.59 | 11* | 23240* | 1624 | +
COC(=O)c1ccc(OCC2c3cc(OC)c(OC)cc3CCN2C(=O)c2ccco2)cc1 (stereo unspecified) | 0 | -1.4 | x | x | x | x
Cc1cc(C)c(C#N)c(SCc2ccccc2)n1 | 7 | -0.53 | x | x | x | x
CC(=O)/C(=C/N(C)C)Sc1ccc(C)cc1 | -7 | -0.19 | x | x | x | x
N#Cc1c2n(c3c(=O)n(Cc4ccccc4Cl)cnc13)CCCCC2 | -16 | 0.13 | 8.6* | 11076* | 1496 | +
CCOC(=O)CCc1cnccc1-c1cccc(OC)c1O | x | 1 | x | x | x | x
CCCCCC(=O)Nc1cccc(C2=NOC3(C2)C[C@@H](C(N)=O)N(C(=O)c2ccc(Cl)cc2)C3)c1 (stereo partly specified) | x | 1 | x | x | x | x
COc1ccc(C2c3sc(=O)[nH]c3SC3C(=O)N(c4ccccc4)C(=O)C32)cc1 (stereo unspecified) | 3 | 0.72 | 1.2 | x | x | x
COCCN1Cc2cccc(C(=O)NC(C)c3cccs3)c2C1=O (stereo unspecified) | 9 | 0.055 | x | x | x | x
COc1ccc2c3c(cccc13)N(C)N=C2C | 1 | x | x | x | x | x
CCOC(=O)N1C2=NC(C(=O)OC)=C(C(=O)OC)[C@@H]3N(Cc4ccccc4)c4ccccc4[C@]23C[C@H]1C(=O)OC | x | 0.37 | x | x | x | x
CCCCc1nc(N2CCOCC2)c(C#N)c2c1CCCC2 | -5 | 0.88 | x | x | x | x
CCCc1[nH]nc2c1C(c1cc(OC)ccc1F)C(C#N)=C(N)O2 (stereo unspecified) | -7 | -0.048 | 8.2* | 9940* | x | +

Screens from PubChem BioAssay.
